Our source for the growth inhibition values is PubChem BioAssay (NCI).

Assay [1] can be described thus: NCI Yeast Anticancer Drug Screen. Data for the rad50 strain (AID 155).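 Also: 0% = growth of vehicle-only cultures of the same strain.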 The conditions noted are these: S. cerevisiae rad50 strain growth inhibition, hits give high values; at 50.0 µM unless noted. In a few lines:
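Inhibition values express reduced yeast growth in compound-treated cultures relative to vehicle-treated controls.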

A short description of assay [2]: NCI Yeast Anticancer Drug Screen. Data for the mec2-1 strain (AID 157). The conditions noted are these: S. cerevisiae mec2-1 strain, hits give high values; at 50.0 µM unless noted. The method in brief:
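Each compound was tested on mec2-1 yeast, a strain altered in DNA damage repair or cell cycle control. Growth inhibition is reported relative to vehicle.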

The nature of assay [3]: NCI Yeast Anticancer Drug Screen. Data for the sgs1 mgt1 strain (AID 161).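 Also: 0% = growth of cultures given vehicle only.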 The conditions noted are these: S. cerevisiae sgs1 mgt1 strain, hits give high values; at 50.0 µM unless noted. In a few lines:
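Read-out: growth inhibition vs vehicle controls. Cells: mutant yeast strain deficient in DNA damage repair.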

Assay [4] can be described thus: NCI Yeast Anticancer Drug Screen. Data for the cln2 rad14 strain (AID 165).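 Also: 0% = growth equal to vehicle treated cultures.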 The conditions noted are these: S. cerevisiae cln2 rad14 strain, hits give high values; at 50.0 µM unless noted. In a few lines: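 Test compounds were added to cln2 rad14 yeast cultures; inhibition of growth was then determined by comparison with vehicle treatment.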
Assay [5] can be described thus: NCI Yeast Anticancer Drug Screen. Data for the bub3 strain (AID 167). The conditions noted are these: S. cerevisiae bub3 mutant strain, hits give high values; at 50.0 µM unless noted. The method in brief:
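Steps: expose the mutant yeast strain to compound; grow alongside vehicle-treated cultures; measure growth; express inhibition against the vehicle cultures.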

The nature of assay [6]: NCI Yeast Anticancer Drug Screen. Data for the mlh1 rad18 strain (AID 175). The conditions noted are these: S. cerevisiae mlh1 rad18 strain growth inhibition, hits give high values; at 50.0 µM unless noted. The method in brief:
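Inhibition values reflect reduced growth of mutant yeast versus vehicle-treated controls following compound exposure; the mutations affect DNA damage repair.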

This is part of a sample that, as a whole, favours compounds with a hit. Of some 79,000 tested, about 15% had one in any assay. Unmarked numbers belong to inactive results. The source made the active and inactive calls. Rule as the data show it: active = growth inhibition above about 70%; inactive = the rest.

On to `CCOC(=O)/C(SC#N)=C(/N)N1CCCC1`, for which the growth inhibition is -12.2% in assay [1]; -43.8% in assay [2]; -4% in assay [3]; 9.95% in assay [4]; 0.75% in assay [5]; -14.2% in assay [6].

With `CCN(CC)C(=S)Oc1cc(Cl)c(Cl)cc1Cl`, the growth inhibition in assay [1] is -5.45%; in assay [2], 3.8%; in assay [3], -5.2%; in assay [4], -2.55%; in assay [5], 18.7%; in assay [6], 21.2%.

Take `C=CCSC[C@H](NC(=O)COc1ccccc1)C(=O)NC(C(=O)OCc1ccc([N+](=O)[O-])cc1)=C(C)C`: the growth inhibition in assay [1] is 45.8%; in assay [2], 26.6%; in assay [3] it was 24.6%; in assay [4] it was 31.1%; in assay [5], 39.4%; in assay [6] it was 14.4%.

Take `CC(C)CN(CC(C)C)C(=O)c1ccccc1`: the growth inhibition was 2.3% in assay [1]; 8.2% in assay [2]; 1.1% in assay [3]; 8.85% in assay [4]; 4.9% in assay [5]; 2.4% in assay [6].

Turning to `O=C(CCCn1ccnc1[N+](=O)[O-])NCCn1cnc([N+](=O)[O-])n1`, the growth inhibition in assay [1] is 7%; in assay [2], 17.2%; in assay [3], -6.05%; in assay [4] it was -6.2%; in assay [5], -4.8%; in assay [6] it was -16.1%.

Take `CC(C)N1C(=O)c2cccc(Cl)c2C1=O` (tested in a mixture with another compound): the growth inhibition in assay [1] was 10.8%; in assay [2], 4.1%; in assay [3], 37.3%; in assay [4] it was 37.6%; in assay [5] it was -7.85%; in assay [6], 1.4%.

Turning to `O=C1CC(Br)C(c2ccccc2)(c2ccccc2)O1` (stereo not given), the growth inhibition in assay [1] was 32.2%; in assay [2] it was 9.4%; in assay [3], 33.6%; in assay [4], 46.3%; in assay [5], 14.2%; in assay [6], 32%.

Regarding `OCC1OC(n2cnc3c(/C=C(/O)c4ccccc4)ncnc32)C(O)C1O` (stereo not given), the growth inhibition in assay [1] is -32.6%; in assay [2] it was -27%; in assay [3] it was 0.35%; in assay [4], -13.5%; in assay [5], -27.1%; in assay [6], 5.35%.

As for `CCSc1nnc(SCC)c2c1ncn2CC`, the growth inhibition in assay [1] is 19.9%; in assay [2], 5.8%; in assay [3], 26.4%; in assay [4], -39.8%; in assay [5] it was 7.5%; in assay [6], 9.05%.

Turning to `CCC(O)c1ccc(OCc2ccccc2)c(OC)c1` (stereo not given), the growth inhibition in assay [1] is 7.35%; in assay [2], -2.1%; in assay [3] it was 24.6%; in assay [4], -43.1%; in assay [5], -4.05%; in assay [6], 2.25%.

`O=C1C(Br)=C[C@H]2C3C=CC(Br)(C3=O)[C@@H]12` (stereo not given in full): the growth inhibition in assay [1] is 20.8%; in assay [2], 14.9%; in assay [3] it was 14.9%; in assay [4] it was 25.2%; in assay [5], 15.6%; in assay [6] it was 23.6%.

In the case of `COc1ccccc1N=Nc1c(O)n(-c2ccccc2)c(=S)n(-c2ccccc2)c1=O`, the growth inhibition is 36.2% in assay [1]; -4.55% in assay [2]; 26.8% in assay [3]; -9.3% in assay [4]; -2.85% in assay [5]; 8.9% in assay [6].

In the case of `Cc1cc(C)cc(N(C2=NCCS2)C2=NCCS2)c1`, the growth inhibition in assay [1] was 5%; in assay [2] it was -4.55%; in assay [3], -2.35%; in assay [4] it was 0.45%; in assay [5], 21.9%; in assay [6], 4.9%.

For `Cc1cc(=O)c2c(o1)C(=O)c1occc1C2=O`, the growth inhibition in assay [1] was -9.5%; in assay [2] it was -34.5%; in assay [3] it was -3.9%; in assay [4] it was 5.85%; in assay [5], -6.1%; in assay [6], -13%.

Consider `CCOC(=O)Cc1nc2nn(Cc3ccccc3)cc2c(=O)[nH]1`, for which the growth inhibition in assay [1] is -48.8%; in assay [2], -63.9%; in assay [3] it was -7%; in assay [4] it was 0.65%; in assay [5], -10.9%; in assay [6], -19.8%.

With `CC(=O)c1cccc(NC(=O)Oc2ccc(-c3ccccc3)cc2Cl)c1`, the growth inhibition is 99.2% (active) in assay [1]; 99.6% (active) in assay [2]; 99.5% (active) in assay [3]; 98.8% (active) in assay [4]; 99.5% (active) in assay [5]; 99.3% (active) in assay [6].

For the molecule `CN(C)C(=S)Oc1ccc(-c2c(-c3ccccc3)oc3ccc4ccccc4c23)cc1`, the growth inhibition in assay [1] was 28.2%; in assay [2] it was -4.05%; in assay [3], 7.95%; in assay [4] it was 10.8%; in assay [5], -0.1%; in assay [6], 9.4%.

For the molecule `C/C(=C\CNc1ncnc2c1ncn2CCC#N)CO`, the growth inhibition in assay [1] is -17%; in assay [2], 13.2%; in assay [3] it was -33.2%; in assay [4], 1.5%; in assay [5], 14.8%; in assay [6], -15.9%.

`CCOP(=O)(OCC)/C(=C/n1c(=S)[nH]c2ccccc21)C(=O)OC`: the growth inhibition in assay [1] is -29.8%; in assay [2], -55.1%; in assay [3], -10%; in assay [4], 0.9%; in assay [5] it was -0.8%; in assay [6], -22.2%.

In the case of `CC(=O)Nc1ccc(N(C)C)cc1`, the growth inhibition in assay [1] was 0.15%; in assay [2] it was -3.4%; in assay [3] it was 0.55%; in assay [4], 10.2%; in assay [5], 14.7%; in assay [6] it was -7.85%.
